# TWEAK-Fn14 inh: TWEAK-Fn14 signaling inhibition; AID 1159606; 2% of 360,000 active; TWEAK-stimulated Fn14 reporter cells, luciferase luminescence, 8 h; inhibition, % at 10 µM; in the data active = inhibition above about 50%
# EWS-Fli block: inhibitors of EWS/Fli oncoprotein transcriptional activity | A673 NR0B1-luciferase reporter, viability-normalised | 0.67% of 350,000 active | inhibition, % at 12.6 µM;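 active = mean inhibition of at least 50% after viability correction, with every replicate also passing that limit; inconclusive = mean reaches 50% but only one of two replicates passes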;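 note: firefly luciferase signal divided by Alamar Blue viability fluorescence both relative to DMSO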
# LGR2 antag: inhibitors of bursicon-induced Drosophila LGR2 receptor cAMP signaling. HEK293 LGR2, CRE-luciferase, bursicon-stimulated, 4 h. 0.35% of 380,000 active. inhibition, % at 9.99 µM;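 active = drop in luminescence signal, shown as inhibition above about 50% in the replicate tests, limit read from the data, passing the limit was not always enough; inconclusive = probably only some replicates passing the limit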;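 note: agonist challenge used bursicon conditioned medium at about half maximal strength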
# PAX8 reporter: lowers PAX8-driven luciferase in RMG-I cells. 1.2% of 360,000 active. inhibition, % at 12.6 µM. AID 652154. RMG-I TPO-luciferase reporter, SteadyGlo, 24 h;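 active = mean replicate inhibition at least 60% with every replicate also reaching 60%; inconclusive = only one of the two criteria is met; inactive = mean below 60% and not all replicates reaching 60%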;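 note: luciferase light reporting Pax8 driven TPO promoter activity; plate controls were median of neutral control wells for no effect and mitoxantrone controls for full effect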
# TROY NFkB inh: blocks TROY-dependent signaling in reporter cells; Q293 LMP1-TROYcd NF-kB luciferase reporter, 4 h; inhibition, % at 10 µM; 0.98% of 360,000 active;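 active = compounds whose plate-normalised and pattern-corrected inhibition of the luciferase reporter signal at the single screening dose is 50% or more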
# * marks the source's active call; other numbers are inactive results; ? = inconclusive; · = no result given. Compounds with a hit are over-represented: about 2.8% of the library has one in this group of screens.
SMILES,TWEAK-Fn14 inh,EWS-Fli block,LGR2 antag,PAX8 reporter,TROY NFkB inh
CCCNC(=O)N1CC2(CCN(Cc3cccnc3)CC2)c2c(n(C)c3cc(OC)ccc23)[C@H]1CO,·,-2,-16,·,·
O=C(O)c1ccc(NC2=C/C(=N/S(=O)(=O)c3ccccc3)c3ccccc3C2=O)cc1,97*,27,99*,80*,50*
CN(C)c1ccc(C2Nc3ccccc3C(=O)N2CCCN2CCOCC2)cc1 (stereo unspecified),56*,-1,4,-16,26
COc1ccc(C2CC(c3cccs3)=NN2C(=O)CCl)cc1OC (stereo unspecified),49,58*,-42,-3,-53
COc1cccc(CN(C)C(=O)CNC(=O)c2ccc(-c3ccccc3)cc2)c1OC,51*,12,5,18,36
C[C@H]1CN([C@@H](C)CO)C(=O)Cc2cc(NS(=O)(=O)c3ccc(F)cc3)ccc2O[C@@H]1CN(C)S(C)(=O)=O,·,4,2,2,·
C[C@H](CO)N1C[C@H](C)[C@H](CN(C)Cc2ccc(C(=O)O)cc2)OCCCC[C@H](C)Oc2ccc(NS(=O)(=O)c3ccc(Cl)cc3)cc2C1=O,·,-5,4,-36,·
O=c1cc(-c2ccccc2Cl)oc2c([N+](=O)[O-])c(O)cc(O)c12,96*,-13,70*,-100,52*
C[C@H]1CN([C@@H](C)CO)C(=O)CCCn2cc(nn2)CO[C@@H]1CN(C)C(=O)CCC(F)(F)F,88*,-15,-3,-1,-5
Cc1nn(C)cc1NC(=O)C[C@@H]1CC[C@H]2[C@@H](COc3ccc(NC(=O)C4CCC4)cc3C(=O)N2C)O1,·,-1,-18,-3,·
Cc1noc(C)c1S(=O)(=O)Nc1ccc2c(c1)CC(=O)N([C@H](C)CO)C[C@H](C)[C@@H](CN(C)C(=O)NC1CCCCC1)O2,·,-3,-1,·,·
Cc1ccc(CNC(=O)CN2NS(=O)(=O)c3ccccc3C2=O)cc1,-15,0,9,8,-17
C[C@H](O)[C@@H]1CN2CCc3c([nH]c4ccccc34)[C@@H]2C[C@@H]1N(C)C(=O)Nc1cccc2ccccc12,34,-10,8,17,28
COc1ccc(Oc2nc3c(c(=O)n(C)c(=O)n3C)n2C)cc1,35,7,6,-7,-2
Cc1cccc(C)c1OCC(=O)OC/C(O)=C(\C#N)c1nc2ccccc2[nH]1,10,9,·,69*,-5
CCOC(=O)c1ccccc1N/C=C/C(=O)c1cccs1,0,-52,-46,34,34
COc1ccc(/C=C/c2cc(-c3ccc(C)cc3)o[n+]2C)cc1,58*,·,46,·,26
CN1c2ccc(Br)cc2[C@@H]2[C@@H](CCN2C(=O)C2CCOCC2)[C@H]1CO,·,-4,-8,-8,·
COc1cc(/C=N/Nc2nc(-c3ccc(S(=O)(=O)N(C)C)cc3)cs2)ccc1O,81*,10,-8,-3,12
COc1ccccc1Cc1c(-c2ccc(Cl)cc2)nc2c(C)cc(Br)cn12,60*,37,-10,31,25
Cc1cnn(C(=O)Cn2nc(C(F)F)c(Br)c2C)c1,4,-4,-3,10,68*
Cc1cc(NC(=O)CCCSc2nc(-c3ccco3)cc(C(F)(F)F)n2)n(-c2ccccc2)n1,62*,·,·,·,·
CCc1ccc(C2=NNC(=Nc3cccc(S(=O)(=O)N(C)C)c3)SC2)cc1,72*,36,·,104*,28
Cc1cccc(C(=O)Oc2ccc(/C=N/NC(=O)c3ccc(O)cc3)cc2)c1,5,·,14,-13,52*
O=C(NC1CCCC1)C(c1ccccc1)n1c(-c2cccs2)nc2ccccc21 (stereo unspecified),·,-7,14,-12,·
SMILES,TWEAK-Fn14 inh,EWS-Fli block,LGR2 antag,PAX8 reporter,TROY NFkB inh
C[C@@H]1CCCCO[C@@H](CN(C)C(=O)Nc2ccc3c(c2)OCO3)[C@@H](C)CN([C@@H](C)CO)C(=O)c2cc(NC(=O)Nc3ccc4c(c3)OCO4)ccc2O1,·,·,-1,6,·
CCNC(=O)C[C@@H]1CC[C@@H]2[C@H](COC[C@@H](O)CN2C(=O)C2CC2)O1,·,-5,15,-7,·
CCCCCCCNC(=O)C1(CC2CC(c3cccc(Br)c3)=NO2)CCNCC1 (stereo unspecified),-81,41,·,80*,-48
O=C(NCc1ccco1)c1nc2c(nnn2Cc2ccccc2Cl)c(=O)[nH]1,85*,6,93*,·,85*
C[C@H]1CCCCO[C@H](CN(C)S(=O)(=O)c2ccc(Cl)cc2)[C@@H](C)CN([C@@H](C)CO)C(=O)c2cc(NS(=O)(=O)c3ccccc3)ccc2O1,·,23,-5,74*,·
CC(C)C[C@H](NC(=O)c1nc[nH]c1C(=O)N[C@@H](CCCCNC(=O)OC(C)(C)C)C(=O)OC(C)(C)C)C(=O)OCc1ccccc1,14,17,20,82*,-5
COc1cccc2c1C1COC3C4CC(C(=O)O)C(C(C2)N13)N4C (stereo unspecified),61*,72*,1,·,30
CC1CCN(c2ccc3c(c2)S(=O)(=O)c2cccc(C(=O)NC[C@@H]4CCCO4)c2C3=O)CC1,6,-32,1,13,-18
CCn1nccc1C(=O)Nc1cc(Cl)ccc1Cl,40,·,·,·,14
CCn1c(NCc2cccc(OC)c2OC)nc2ccccc21,60*,·,·,-67,-52
COc1cc(/C=N/NS(=O)(=O)c2ccc(C)cc2)ccc1OCc1ccc(C(=O)O)cc1,-13,·,43,100*,-70
COc1cccc(C#Cc2ccc([C@@H]3[C@@H](CO)N(C(=O)C4CCC4)[C@H]3C#N)cc2)c1,·,3,100*,70*,·
C[C@@H]1CN([C@@H](C)CO)C(=O)c2cccc(N(C)C)c2O[C@@H]1CN(C)CC1CC1,·,-6,-19,-8,·
CC(C)c1cn(CC[C@@H]2CC[C@H](NC(=O)C3CCCCC3)[C@H](CO)O2)nn1,·,4,-18,·,·
c1ccc(-c2csc(Nc3ccccn3)n2)cc1,53*,-71,-43,-244,-13
Cc1ccc[n+](C2=C([O-])c3ccccc3C(=O)C2=O)c1,·,-22,-10,26,·
Cc1ccc(S(=O)(=O)Nc2ccc3c(c2)CC(=O)N([C@H](C)CO)C[C@H](C)[C@H](CN(C)C(=O)Nc2ccc4c(c2)OCO4)O3)cc1,·,-13,2,-29,·
COc1ccccc1C#Cc1ccc2c(c1)O[C@@H](CN(C)Cc1cccnc1)[C@H](C)CN([C@H](C)CO)S2(=O)=O,·,20,·,84*,·
Cc1ccc2nc(-c3ccc(NC(=O)CCS(=O)(=O)c4ccccc4)cc3)sc2c1,17,70*,-57,38,-12
COc1ccc(C(=O)NCC(=O)Nc2ccccc2)cc1OC,59*,·,·,·,·
Cc1ccc(C(=O)/C=C2\NCC(C)NC2=O)cc1 (stereo unspecified),54*,·,54*,·,·
OC[C@H]1O[C@H](OCCc2ccc(O)cc2)[C@H](O)[C@@H](O)[C@@H]1O,14,-3,9,-4,-6
C=C(C)Cn1cnc2cc(C)c(C)cc21,86*,6,3,27,-4
COc1cc(C2c3cc4c(cc3OC(NNC(N)=S)C2C)OCO4)cc(OC)c1OC (stereo unspecified),-8,61*,2,85*,25
C[C@@H]1CN([C@H](C)CO)C(=O)c2cc(N(C)C)ccc2O[C@@H](C)CCCCO[C@H]1CN(C)C(=O)Nc1cccc2ccccc12,·,19,·,52,·
Cc1ccc2[nH]c3c(NCc4ccco4)ncnc3c2c1,44,·,·,·,-21

# From PubChem BioAssay
